# Measles CPE: compounds protecting cells from measles virus cytopathic effect, primary screen, measles RdRp inhibitor project, single point, MLSMR library, absorbance; Measles virus-infected cells, CPE protection; protection (pct of control), % at 4 µM; 1.5% of 140,000 active; AID 841, 2007; in the data active = protection mostly above about 24%, no sharp cut-off; inactive = mostly below about 26%
# CYP2C9 inhib: blockers of cytochrome P450 2C9 activity – biochemical, luminescence, ADME assay, primary screen; P11712; 20% of 96,000 active; inhibition, % at 5 µM; CYP2C9 Supersomes, luciferin-H conversion;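 active = blocking of liver enzyme CYP2C9 beyond about 50% at 5 µM, limit read from the data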
# Target sequence (P11712 whole entry, looked up): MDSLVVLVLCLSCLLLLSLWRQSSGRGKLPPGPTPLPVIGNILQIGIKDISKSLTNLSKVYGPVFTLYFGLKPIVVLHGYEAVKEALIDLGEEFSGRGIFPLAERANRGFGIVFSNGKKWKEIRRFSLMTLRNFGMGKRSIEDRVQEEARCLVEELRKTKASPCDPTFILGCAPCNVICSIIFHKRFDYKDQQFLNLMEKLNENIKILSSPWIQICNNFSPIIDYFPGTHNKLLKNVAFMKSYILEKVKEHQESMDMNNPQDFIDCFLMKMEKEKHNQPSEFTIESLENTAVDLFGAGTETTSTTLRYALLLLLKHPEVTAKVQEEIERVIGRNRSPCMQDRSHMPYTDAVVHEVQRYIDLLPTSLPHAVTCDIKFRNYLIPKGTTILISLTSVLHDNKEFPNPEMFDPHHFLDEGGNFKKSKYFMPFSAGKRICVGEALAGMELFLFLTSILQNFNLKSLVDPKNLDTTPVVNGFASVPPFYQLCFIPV
# CYP2C9 act: human CYP2C9 activators, primary screen, biochemical, luminescence; AID 1024, 2008; activation factor at 5 µM; recombinant CYP2C9, luciferin-H conversion; active compounds read high; factor 1 = untreated enzyme, 0 = blocked; 1.4% of 96,000 active; Cytochrome P450 2C9 (Homo sapiens), P11712;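 active = activation factor of 2 or more for CYP2C9 at a 5 µM dose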
# CYP2C19 inhib: blockers of cytochrome P450 2C19 activity – biochemical, luminescence, ADME assay, primary screen. 21% of 96,000 active. P33261. AID 778, 2007. inhibition, % at 5 µM. CYP2C19 Supersomes, luciferin-H EGE luminescence, 30 min;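 active = CYP2C19 inhibition above a set limit at 5 µM in the primary screen, cut at about 50% in these data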
# CYP2C19 act: human CYP2C19 activators, primary screen, biochemical, luminescence; Cytochrome P450 2C19 (Homo sapiens), P33261; recombinant CYP2C19, luciferin-H EGE luminescence; active compounds read high; 0 = fully inhibited enzyme, 1 = untreated enzyme; activation factor at 5 µM; 96,000 tested, under 10 active; AID 1025, 2008;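 active = activation factor of at least 2 at 5 µM in the primary screen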
# Numbers stand for hits; i = inactive; nt = no result given. The list is not random: actives were taken first. Their share in the collection is about 22%.
SMILES,Measles CPE,CYP2C9 inhib,CYP2C9 act,CYP2C19 inhib,CYP2C19 act
CCOC(=O)Cn1c(-c2ccc(Cl)nc2)nc2ccccc21,i,i,i,i,i
C[n+]1cccc(C(=O)NCC2CCCO2)c1 (configuration not stated),i,nt,nt,nt,nt
Cc1ccc(CNC(=O)CCc2nc(-c3cccs3)no2)cc1,i,68,i,70,i
Cc1oc(-c2ccccc2F)nc1CS(=O)CC(=O)NCc1cccs1 (configuration not stated),i,63,i,53,i
O=C(O)c1ccc(NC(=S)NC2CCCCC2)cc1,i,nt,nt,nt,nt
CN1C(=O)C(O)(CC(=O)c2ccncc2)c2ccccc21 (configuration not stated),i,i,i,i,i
c1ccc2c(c1)Cc1cc(CN3CCOCC3)ccc1-2,i,i,i,62,i
CCOc1ccc(NS(=O)(=O)c2ccc3c(c2)oc(=O)n3C)cc1,i,i,i,i,i
CCOC(=O)C(NCc1ccc(OC)cc1)(NC(C)=O)C(F)(F)F (configuration not stated),i,nt,nt,nt,nt
CCC(=O)Nc1cc(ON=C(C)C)cc([N+](=O)[O-])c1,95.8,nt,nt,nt,nt
CCN(Cc1ccccc1)C(=O)c1ccccc1C,i,i,i,55.8,i
CCOc1nc2c(c(=O)n(C)c(=O)n2C)n1Cc1ccccc1Cl,i,i,i,i,i
CN(C)CCCNCC(=O)Nc1ccccc1N1CCOCC1,i,67,i,i,i
CN(C)C(=O)N1CCC(C(=O)NCc2ccccc2Cl)CC1,i,i,i,i,i
C=CCn1c(SCC(=O)N2CCOCC2)nc2sc3c(c2c1=O)CCCC3,i,80.1,i,71.2,i
CC1CC(c2ccccc2)n2nc(NC(=O)c3ccco3)nc2N1 (configuration not stated),i,i,i,i,i
CCOC(=O)N1CCN(c2ccc(C(F)(F)F)cn2)CC1,i,nt,nt,nt,nt
CS(=O)(=O)Nc1ccc(C2=NN(C(=O)C3CCCCC3)C(c3cccs3)C2)cc1 (configuration not stated),i,nt,nt,nt,nt
CSCCC(NC(=O)c1ccco1)C(=O)OC(C)C(=O)NC(=O)NC1CCCCC1 (configuration not stated),i,65,i,i,i
Clc1ccccc1OCc1nc(-c2ccncc2)no1,i,98,i,98,i
CCOc1cc(C(=O)N2CCN(c3ccccc3)CC2)cc(OCC)c1OCC,i,i,i,i,i
CC(C)C(NC(=O)c1ccco1)C(=O)NCC(c1ccco1)N(C)C (configuration not stated),i,i,i,i,i
Cc1ccc(-n2ncc(C#N)c2/N=C/N(C)C)cc1,i,i,i,i,i
CN(C(=O)c1cccc(Nc2ccc(-c3ccc4c(c3)OCCO4)nn2)c1)C1CCCCC1,i,nt,nt,nt,nt
COc1ccccc1NS(=O)(=O)c1cccc(NC(=O)Nc2ccccc2)c1,i,nt,nt,nt,nt
SMILES,Measles CPE,CYP2C9 inhib,CYP2C9 act,CYP2C19 inhib,CYP2C19 act
O=C(Cn1[nH]c(=O)c2ccccc2c1=O)NC1CCCCCC1,i,i,i,i,i
O=C(Nc1ccc2c(c1)OCCO2)C1CCN(C(=O)c2ccc(Br)cc2)CC1,i,85.0,i,i,i
CCOCCc1nnc(NC(=O)c2cc(OC)c(OC)c(OC)c2)s1,i,i,i,i,i
CCOc1cc(-c2ccc3c(c2)OCO3)cc(=O)c2c(C)oc(C)c12,nt,i,i,i,i
O=C(CCSc1nc(-c2ccco2)cc(C(F)(F)F)n1)Nc1ccc2c(c1)OCO2,nt,59.5,i,64.0,i
Cc1ccc2c(c1)c1c3n2CCN(C(=O)Cn2c(-c4ccccc4)noc2=O)C3CCC1 (configuration not stated),i,50.1,i,i,i
COC(=O)c1cc(-c2ccc(OC)c(OC)c2)n[nH]1,i,i,i,55.0,i
CCCc1cc(C(=O)N(C2CCCCC2)C2CCCCC2)no1,i,81.1,i,63.7,i
CC(C)CN1C(=O)c2ccc(C(=O)Nc3ccccn3)cc2C1=O,nt,i,i,i,i
Cc1cc(-c2ccccc2)nc(SCC(=O)c2cccc([N+](=O)[O-])c2)n1,i,68.1,i,i,i
CCOC(=O)CSc1ccc(S(=O)(=O)N2CCC(C)CC2)cc1[N+](=O)[O-],i,nt,nt,nt,nt
O=C(/C=C/c1ccccc1)N1CCN(c2ccc([N+](=O)[O-])c(N3CCOCC3)c2)CC1,i,71.5,i,i,i
Cc1cccc(OCC2=NS(=O)(=O)c3ccccc3N2)c1,i,51,i,i,i
COc1ccc2cc(S(=O)(=O)N3CCOCC3)ccc2c1,i,i,i,79.3,i
COc1ccccc1C(=O)NC(C)C(c1cccs1)N1CCOCC1 (configuration not stated),i,i,i,51,i
c1ccc(COc2ccc(OCCCn3cncn3)cc2)cc1,30,96,i,94,i
Cc1cc(C)nc(SCc2nnc(SCC(=O)Nc3nccs3)n2C)n1,i,nt,nt,nt,nt
COc1ccc(CCNC(=O)CCCn2c(=O)[nH]c3cc(OC)c(OC)cc3c2=O)cc1OC,i,nt,nt,nt,nt
COc1ccc(NC(=O)CSC2=NC(=O)CC(C)=N2)cc1,i,i,i,i,i
O=C(CSc1nnc(-c2ccc(OC(F)F)cc2)o1)NCc1cccs1,i,i,i,64.3,i
COc1ccc(N(C(=O)c2ccco2)S(=O)(=O)c2cc(Cl)c(Cl)cc2Cl)cc1,i,94,i,97,i
CCn1c(-c2ccc(-c3ccccc3)cc2)c[nH]c1=S,i,i,i,81.3,i
CS(=O)(=O)N1CCN(C(=O)c2ccncc2)CC1,i,i,i,i,i
CCOC(=O)c1cc(CC)sc1/N=C/C1=C(O)CCCC1=O,i,nt,nt,nt,nt
O=C(CN(c1ccc(Cl)cc1)S(=O)(=O)c1ccccc1)N/N=C/c1ccco1,i,82,i,98,i
SMILES,Measles CPE,CYP2C9 inhib,CYP2C9 act,CYP2C19 inhib,CYP2C19 act
N#CC1=C(N)Oc2cc(O)ccc2C1c1cccs1 (configuration not stated),i,74.3,i,75.9,i
O=C(O)CSc1nnnn1-c1ccc2c(c1)OCCO2,i,i,i,i,i
Cc1ccc(S(=O)(=O)c2c(N)n(NC(=O)c3ccccc3C)c3nc4ccccc4nc23)cc1,i,i,i,i,i
Cc1ccc2nc(SCCCCOc3ccccc3)[nH]c2c1,i,72,i,63,i
Cc1cc(C)c(C)c(S(=O)(=O)NCC(=O)NCc2ccco2)c1C,i,nt,nt,nt,nt
CCCN(CCC)C(=O)CSc1nc2ccccc2c(=O)n1C1CCCC1,i,65,i,i,i
O=C(NC1CCCCC1)C1Cc2ccccc2CN1S(=O)(=O)c1ccc(F)cc1 (configuration not stated),i,nt,nt,nt,nt
C=CCN1C(=O)C(O)(CC(=O)c2ccc(OC)cc2OC)c2cc(Br)ccc21 (configuration not stated),i,82,i,63,i

# Compound activity: PubChem BioAssay, several laboratories
